Measured values taken from PubChem BioAssay (EPA / NIEHS).
Records with an inconclusive call do not appear. Activity calls are given as the source filed them. Rule for the calls: active = hit-call score of the fitted dose curve at least 0.9, where 1 is the maximum; inconclusive = response in the unintended direction; inactive = score below 0.9.

Target: Estrogen-related receptor gamma (Homo sapiens) (UniProt P62508)
Test: ATG_ERRg_TRANS: Attagene TRANS-FACTORIAL HepG2 Assay for human Estrogen-Related Receptor gamma (ERRg) (AID 2282977);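 note: hits increase reporter signal over DMSO so potencies reflect activators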
Details: HepG2 Attagene TRANS reporter, ERRg transactivation
Procedure: ATG_TRANS is a cell-based, multiplexed-readout assay that uses HepG2, a human liver cell line, with measurements taken at 24 hours after chemical dosing in a 24-well plate.ATG_ERRg_TRANS is one of 30 assay component(s) measured or calculated from the ATG_TRANS assay. It is designed to make measurements of mRNA induction, a form of inducible reporter, as detected with fluorescence intensity signals by Reverse transcription polymerase chain reaction (RT-PCR) and Capillary electrophoresis technology.Data from the assay component ATG_ERRg_TRANS was analyzed into 1 assay endpoint. This assay endpoint, ATG_ERRg_TRANS, was analyzed in the positive analysis fitting direction relative to DMSO as the negative control and baseline of activity. Using a type of inducible reporter, measures of mRNA for gain-of-signal activity can be used to understand the reporter gene at the transcription factor-level as they relate to the gene ESRRG. Furthermore, this assay endpoint can be referred to as a primary readout, because this assay has produced multiple assay endpoints where this one serves a reporter gene function. To generalize the intended target to other relatable targets, this assay endpoint is annotated to the nuclear receptor intended target family, where the subfamily is steroidal.
Human liver HepG2 cells are transiently transfected with multiple reporter transcription units (MRTUs) in 6-well plates using FuGene 6 reagent (Roche; 3 ml FuGene/1 mg DNA). The MRTU constructs are regulated by a cis-regulating element (promoter). […] A major difference between the CIS and TRANS system is that in CIS activities of endogenous TFs are measured, whereas the TRANS assay evaluates changes in activities of exogenous, chimeric NR-Gal4 proteins. […] At the end of 24 hour incubation, total RNA was isolated using TriZol reagent (Invitrogen). The isolated RNA is then reverse-transcribed using oligo(dT) primer and Mo-MLV reverse transcriptase (Invitrogen) with DNAse I (Ambion) treatment for 30 min. The one-tenth of the produced cDNA was amplified by PCR using Taq DNA polymerase (Invitrogen) and two reporter sequence-specific primers. The PCR products were fluorescently labeled by primer extension with 6-arboxyfluorescein (6-FAM) 5'-labeled reporter sequence-specific primer (2 min at 95 C, 20 s at 68 C and 10 min at 72 C) and these products were digested with 5U of HpaI (New England Biolabs) for 2h at 37 C. The fragments were purified using Qiaquick PCR columns (Qiagen), analyzed on an ABI 3130xL genetic analyzer (Applied Biosystems) with peak positions identified by using a set of X-rhodamine (ROX)-labeled MapMarker1000 molecular weight standards (BioVentures). The raw capillary electrophoresis data was processed using Attagraph software (Attagene).

Chain of Estrogen-related receptor gamma (Homo sapiens) (P62508 whole entry, looked up): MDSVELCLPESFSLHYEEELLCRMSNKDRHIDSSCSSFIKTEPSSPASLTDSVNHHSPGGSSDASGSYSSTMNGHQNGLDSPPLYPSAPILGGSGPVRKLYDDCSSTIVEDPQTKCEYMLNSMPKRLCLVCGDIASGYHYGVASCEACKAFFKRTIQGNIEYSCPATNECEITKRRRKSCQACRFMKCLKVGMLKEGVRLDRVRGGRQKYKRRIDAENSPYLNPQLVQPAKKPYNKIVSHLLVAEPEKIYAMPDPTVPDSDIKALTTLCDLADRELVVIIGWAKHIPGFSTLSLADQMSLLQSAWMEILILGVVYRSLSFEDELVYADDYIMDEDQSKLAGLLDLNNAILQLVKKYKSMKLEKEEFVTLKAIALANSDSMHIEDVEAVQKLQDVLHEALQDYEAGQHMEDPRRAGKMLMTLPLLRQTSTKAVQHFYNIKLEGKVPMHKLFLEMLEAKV

| SMILES | outcome | AC50 |
| --- | --- | --- |
| Cc1ccc(OP(=O)(Oc2ccc(C)cc2C)Oc2ccc(C)cc2C)c(C)c1 | inactive |  |
| CC(C)=CC1C(C(=O)OCc2cccc(Oc3ccccc3)c2)C1(C)C (stereo not given) | inactive |  |
| C=CCc1ccccc1O | inactive |  |
| CCC(C)(C#N)N=NC(C)(C#N)CC (stereo not given) | inactive |  |
| Cc1cc(C(F)(C(F)(F)F)C(F)(F)F)ccc1NC(=O)c1cccc(I)c1C(=O)NC(C)(C)CS(C)(=O)=O | inactive |  |
| CC(c1ccccc1)(c1ccc(O)cc1)c1ccc(O)cc1 | inactive |  |
| O=C(Nc1ccc(Br)cc1)c1cc(Br)cc(Br)c1O | inactive |  |
| Clc1cccc(Cl)c1Cl | inactive |  |
| CCCSP(=S)(OCC)Oc1ccc(SC)cc1 (stereo not given) | inactive |  |
| COc1ccccc1N | inactive |  |
| CS(=O)(=O)c1ccc(C(=O)C2C(=O)CCCC2=O)c(Cl)c1COCC(F)(F)F | inactive |  |
| COCC(=O)N(c1c(C)cccc1C)[C@H](C)C(=O)OC | inactive |  |
| Cc1c([N+](=O)[O-])c(C)c([N+](=O)[O-])c(C(C)(C)C)c1[N+](=O)[O-] | inactive |  |
| O=C(CCl)NCO | inactive |  |
| CCOc1ccc(N)cc1 | inactive |  |
| Cl[C@H]1OCCO[C@@H]1Cl | inactive |  |
| CC1(C)COP(Oc2ccccc2)OC1 | inactive |  |
| CCCCN(CCCC)C(=S)S | inactive |  |
| C=CC(=O)OCC(COC(=O)C=C)(COC(=O)C=C)COC(=O)C=C |  | 100 µM (active) |
| N#Cc1ccccc1N | inactive |  |

| SMILES | outcome | AC50 |
| --- | --- | --- |
| O=[N+]([O-])c1ccc(Nc2ccccc2)cc1 | inactive |  |
| O=[N+]([O-])c1c2ccccc2cc2ccccc12 | inactive |  |
| O=C1c2ccccc2C(=O)C1C(=O)C(c1ccccc1)c1ccc(Cl)cc1 (stereo not given) | inactive |  |
| CCCCOP(=O)(CCCC)OCCCC | inactive |  |
| O=c1[nH]c(=O)n(Cl)c(=O)n1Cl | inactive |  |
| OC(Cc1ccccc1Cl)(Cn1cncn1)C1(Cl)CC1 (stereo not given) | inactive |  |
| ClCc1ccccc1Cl | inactive |  |
| Clc1cc(C(Cl)(Cl)Cl)cnc1Cl | inactive |  |
| O=c1nc(O)n(Cl)c(=O)n1Cl | inactive |  |
| CCOP(=S)(OCC)O/N=C(\C#N)c1ccccc1 | inactive |  |
| COC(=O)Nc1cccc(OC(=O)Nc2cccc(C)c2)c1 | inactive |  |
| C=CCOC(F)(C(F)(F)F)C(F)(F)F | inactive |  |
| CC(C)[C@H](C(=O)OC(C#N)c1cccc(Oc2ccccc2)c1)c1ccc(OC(F)F)cc1 (stereo not given in full) | inactive |  |
| O=c1[nH]c2ccccc2n1C1CCN(CCCC(c2ccc(F)cc2)c2ccc(F)cc2)CC1 | inactive |  |
| O=C(O)COc1ccc(Cl)cc1 | inactive |  |
| NNCCO | inactive |  |
| N#Cc1ccc(Cl)cc1 | inactive |  |
| O=C(N[C@H]1CN2CCC1CC2)c1ccc2c(c1)OCCO2 | inactive |  |
| Cc1cccc(N=Nc2ccc(N(C)C)cc2)c1 | inactive |  |
| [Cl][Sn]([c]1ccccc1)([c]1ccccc1)[c]1ccccc1 | inactive |  |
